Results published in PubChem BioAssay (NCATS).
Several values for one entry are separate records, joined by “and”; a condition that tells them apart may be missing. Identical values can stand only once. Results filed as inconclusive are left out. A call without a number means that no potency is given here. More than one record can exist for a structure, and the calls need not agree. Activity calls are given as the source filed them. Calls come from the whole dose curve; as a rule, active = well fitted curve in the direction sought with a large enough effect; inconclusive = small, poorly fitted or top-dose-only effect, or another doubt; inactive = no such curve, though single readings can be large; an effect the other way counts as inactive or inconclusive.

Columns and labels:
[1] = Primary qHTS for inhibitors of nuclear receptor binding SET domain protein 2 (NSD2) in an isogenic RCH-ACV NSD2 p.E1099K mutant (9B) (AID 1645876); note: nearly all actives have a fitted effect of over 70% in size; note: potency is the fitted concentration of half-maximal effect
[2] = Primary qHTS for inhibitors of nuclear receptor binding SET domain protein 2 (NSD2) in an RCH-ACV wild type WT cells (2C) (AID 1645877); note: nearly all actives have a fitted effect of over 70% in size; note: potency is the fitted concentration of half-maximal effect
Papain (Carica papaya) = Papain (Carica papaya) (UniProt P00784); assay: Primary qHTS assay for inhibitors of the protease papain (AID 1645873);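 note: papain turnover of Z-FR-AMC read as the AMC fluorescence gain over 10 min; series mostly up to about 50 µM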
Sequence of Papain (Carica papaya) (P00784 whole entry, looked up): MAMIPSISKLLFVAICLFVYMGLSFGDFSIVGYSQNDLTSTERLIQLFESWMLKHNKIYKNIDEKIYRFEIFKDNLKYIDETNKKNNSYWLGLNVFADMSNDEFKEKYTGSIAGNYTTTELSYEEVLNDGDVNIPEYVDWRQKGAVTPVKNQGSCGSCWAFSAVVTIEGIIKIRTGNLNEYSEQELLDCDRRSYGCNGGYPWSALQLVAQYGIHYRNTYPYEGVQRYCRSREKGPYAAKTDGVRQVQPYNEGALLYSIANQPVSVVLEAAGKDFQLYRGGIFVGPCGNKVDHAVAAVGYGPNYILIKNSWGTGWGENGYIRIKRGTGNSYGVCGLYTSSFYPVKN

Compound | Potency [1] | Potency [2] | outcome (Papain (Carica papaya))
O=C(OCCN1CCOCC1)c1cccnc1Nc1cccc(C(F)(F)F)c1 | inactive | inactive | 
Cn1cnc2c(NCc3ccccc3)nc(NCCO)nc21 |  | inactive | inactive
CC(C)(C)CC(=O)OCC(=O)[C@@]1(O)CC[C@H]2[C@@H]3CCC4=CC(=O)C=C[C@]4(C)[C@H]3[C@@H](O)C[C@@]21C | 21.1 µM (active) | 53.1 nM (active) | 
CCOC(=O)c1ccc(NC(=O)CN2CCCCC2)cc1 | inactive | inactive | 
CC(C)N(CCC(=O)c1ccc2ccccc2c1)Cc1ccccc1 | 6.61 µM (active) and 8.2 µM (active) | 5.25 µM (active) and 11.6 µM (active) | 
O=C(O)Cc1ccccc1Oc1ccc(Cl)cc1Cl | inactive | inactive | 
CCCC(=O)O[C@]1(C(=O)CCl)[C@@H](C)C[C@H]2[C@@H]3CCC4=CC(=O)C=C[C@]4(C)[C@@]3(F)C(=O)C[C@@]21C |  | 0.7 nM (active) | 
CCCCC(=O)OCC(=O)[C@H]1[C@H](C)C[C@H]2[C@@H]3C[C@H](F)C4=CC(=O)C=C[C@]4(C)[C@@]3(F)[C@@H](O)C[C@@]21C |  | 3.3 nM (active) | 
O=[N+]([O-])c1ccc(-c2nc(-c3ccc(F)cc3)c(-c3ccncc3)[nH]2)cc1 | inactive and 18.4 µM (active) | inactive and 23.1 µM (active) | inactive
CN1CCC(=C2c3ccccc3CCc3cccnc32)CC1 | inactive |  | 
CCCCCCCCCCCCCCCC[n+]1ccccc1 | 0.376 µM (active) | 335 nM (active) | 
Cc1ccc(O)cc1 | inactive | inactive | 
